In the library only some 3.8% were active in any assay of this set; here they are far more common.
FAS TE block – inhibitors of human fatty acid synthase thioesterase domain; hit rate 0.67% among 360,000; P49327; inhibition, % at 15 µM; AID 602261; recombinant FAS-TE, OMFH fluorogenic substrate, fluorescence endpoint;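 active means compounds whose normalised, plate-corrected inhibition of enzyme fluorescence in the single-dose primary screen is 50% or more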;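 further: 0% = DMSO with enzyme and 100% = substrate without enzyme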
H9c2 protect – modulators protecting cardiomyocytes from myocardial damage | H9c2 cardiomyocytes, H2O2 injury protection, ATPLite, 2 h | protection from H2O2 cell death, % at 20 µM | hit rate 0.63% among 360,000;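 active means compounds giving at least 50% protection of heart cells from peroxide-induced death in the single-dose screen, raw or plate-pattern-corrected value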;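 further: 0% = DMSO wells with peroxide and 100% = DMSO wells without peroxide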
aDG glyco up – alpha-DG glycosylation activation. Pro5-aDG cells, alpha-DG glycosylation AlphaScreen (IIH6); 0% Pro5, 100% B10-LARGE cell signal. activation, % at 10 µM. hit rate 0.22% among 360,000. AID 624168;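 active means activation of at least 8% versus controls, or a plate z-score of at least 8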;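 further: Pro5 are CHO cells carrying HIG-tagged alpha-DG that lacks glycosylation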
Yeast superoxide – caloric restriction mimetics inhibiting age-related superoxide in yeast; S. cerevisiae aged cells, superoxide DHE fluorescence; hits give low values; superoxide response (% of plate mean), % at 10 µM; hit rate 0.18% among 330,000; AID 2690;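 active means superoxide response under a set limit, about three screen SD below normal, cut at about 65% in these data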;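 further: yeast aged for seven days with compound at 30 °C before DHE staining; 100% = average MFI of all compound-treated wells on the plate with controls excluded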
MPTP block – inhibitors of mitochondrial permeability transition pore; inhibition, % at 10 µM; hit rate 1.4% among 360,000; isolated mouse mitochondria, Ca2+ swelling absorbance, 30 min;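 active means inhibition of 50% or more, scaled per plate between neutral and stimulator controls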;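 further: 0% = DMSO wells given calcium and 100% = 1 mM EGTA wells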
SUMO Mot1 rescue – inhibitors of SUMOylation pathway: yeast Mot1-301 growth rescue; hit rate 1% among 320,000; S. cerevisiae Mot1-301 growth rescue, ATP luminescence, 38.5C; percent above DMSO median, 100 means doubled; growth rescue, % at 18.8 µM;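 active means every valid replicate shows activation above 250% relative to neutral control wells; inactive means the rest, any valid replicate at or below 250%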;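 further: OY570 slx delta 5 strain wells were the positive control but not used for scaling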
Rh123 counter – Rhodamine 123 counter-screen of mitochondrial pore hits; shares compounds with MPTP block; isolated mitochondria, membrane potential, Rhodamine 123 fluorescence; inhibition, % at 10 µM; hit rate 78% among 5,000; AID 624504; in the data active means inhibition above about 22%;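 further: 0% = DMSO vehicle and 100% = positive control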
MPTP swell DR – dose response confirmation of mitochondrial permeability transition pore inhibitors; shares compounds with MPTP block; isolated mitochondria swelling, absorbance; IC50, µM; hit rate 58% among 780; in the data active means IC50 below about 20 µM
MPTP counter DR – active in counter-screen for permeability transition pore inhibitors; shares compounds with MPTP block; isolated mitochondria counterscreen, fluorescence read-out; IC50, µM; hit rate 49% among 780; in the data active means IC50 below about 80 µM
An asterisk follows results filed as active; i = inactive; · = no result shown; + = active, no number.

SMILES	FAS TE block	H9c2 protect	aDG glyco up	Yeast superoxide	MPTP block	SUMO Mot1 rescue	Rh123 counter	others
CCOC(=O)c1nnc(-c2cccs2)nc1Oc1ccc(Cl)cc1	9.1	-6.7	-0.4	99.5	+	-11.7	-5.1	MPTP swell DR=>100;MPTP counter DR=>80
COc1cc(/C=N/NC(=O)c2ccc(C)nc2)cc([N+](=O)[O-])c1O	0.4	-0.8	-0.1	113.4	-0.2	92.3	·
Cc1cc(C(=O)CSc2nc3ccc(Cl)cc3[nH]2)c(C)n1Cc1ccco1	12.2	-14.0	1.2	104.8	50.8*	-10.3	53.2*
Cc1nn(CC(=O)NCCc2ccc(Cl)cc2)c(=O)c2cccn12	-3.9	8.7	0.0	114.0	-2.3	-1.8	·
O=C(Nc1ccc(Nc2ccccc2)cc1)c1ccc(Cl)c([N+](=O)[O-])c1	36.5	-16.5	1.6	102.7	66.7*	89.9	64.1*
CCOC(=O)N1CCN(S(=O)(=O)c2ccc(C(=O)N(CCCN(C)C)c3nc4c(C)c(C)ccc4s3)cc2)CC1	5.4	-3.5	0.2	94.2	75.1*	-12.0	-12.7	MPTP swell DR=5.55*;MPTP counter DR=>80
COc1ccc(CC(=O)Nc2cccc(SC)c2)cc1OC	5.0	-24.9	1.6	·	53.9*	·	42.1*
CCOC(=O)C1CCCN(C(=O)c2[nH]c(C(F)(F)F)nc2-c2ccccc2)C1 (stereo not given)	-5.2	4.9	-0.1	·	-1.6	·	·
Cc1sc2ncnc(NCC3COc4ccccc4O3)c2c1C (stereo not given)	19.1	-19.2	4.1	107.3	100.4*	5.2	94.6*
CCOC(=O)c1ccc(NC(=O)CCc2nc(-c3ccc(C)cc3)no2)cc1	31.3	-13.2	7.0	105.4	85.4*	-8.0	85.5*
CC(NCC(O)COc1ccc(Br)cc1)c1ccccc1 (stereo not given)	-1.7	9.8	0.1	108.5	80.7*	-7.5	-7.8	MPTP swell DR=5.55*;MPTP counter DR=>80
O=C(Nc1cccc(Cl)c1)NC1CCCCC1	2.8	-7.3	0.0	105.0	82.6*	-19.1	73.1*
CC1(C(=O)Nc2ccc3c(c2)OCO3)CC1(Cl)Cl (stereo not given)	-2.2	4.1	0.4	92.6	0.2	13.2	·
CC1CCCN(c2nc3ccccc3nc2C(C#N)S(=O)(=O)c2ccccc2)C1 (stereo not given)	4.2	-13.5	0.0	89.9	82.3*	15.0	82.8*
Cc1ccc(NC(=O)COc2ccccc2CNC(C)(C)CC(C)(C)C)cc1	-2.9	-23.3	2.1	101.3	50.1*	-2.7	33.5*
CC1=C(C(=O)N2CCCCCC2)CC(CC(=O)NC2CCCC2)C(=O)N1CCC1=CCCCC1 (stereo not given)	4.4	·	0.0	·	-2.4	·	·
OCCN1CCN(CCCN2c3ccccc3Sc3ccc(Cl)cc32)CC1	-1.5	22.7	-0.2	104.5	53.0*	-20.5	-21.6
C[C@H]1CN([C@@H](C)CO)C(=O)c2cc(Br)cnc2O[C@@H]1CN(C)S(C)(=O)=O	-9.8	2.5	0.2	·	-0.3	·	·
COc1ccc(-c2nc3ccccc3nc2-c2ccccc2)cc1OC	12.0	9.1	0.1	95.5	0.9	-6.3	·
COc1ccccc1OCCSc1nc2ccc([N+](=O)[O-])cc2s1	15.8	-5.8	-0.2	99.4	75.9*	-6.2	86.5*
CN(c1ccccc1)S(=O)(=O)c1cccc(NC(=O)Nc2ccc(Cl)cc2C#N)c1	1.1	2.5	0.0	101.4	71.3*	-3.3	86.3*
CN(Cc1cccs1)c1ncnc2sccc12	3.7	-24.6	1.8	91.8	57.0*	-4.9	63.3*
Cc1ccc(S(=O)(=O)N2CCCC2CNC(=O)C(=O)Nc2ccc(F)cc2)cc1 (stereo not given)	11.7	-16.9	0.1	106.8	-1.8	-5.1	·
CCCNC(=O)C1(C)CCCN(Cc2cccc(C#N)c2)C1 (stereo not given)	-5.8	7.8	-0.1	·	0.0	·	·
Cc1ccc2cc(CN(CC3CCCO3)S(=O)(=O)c3c(C)ccc4nsnc34)c(=O)[nH]c2c1 (stereo not given)	-7.6	6.2	-0.4	116.5	-3.7	-8.2	·
SMILES	FAS TE block	H9c2 protect	aDG glyco up	Yeast superoxide	MPTP block	SUMO Mot1 rescue	Rh123 counter	others
CC(C)NC(=O)c1cc(-c2ccc(F)cc2OC(C)C)n[nH]1	-2.9	0.8	-0.2	·	-0.3	·	·
CN(Cc1ccccc1F)c1cc2c(c3c1ccn3C)C1CCC2C1 (stereo not given)	15.1	-3.8	-0.6	·	1.7	·	·
O=C(Nc1ccccc1)Nc1csc2ccccc12	22.7	-11.3	0.2	62.6*	83.6*	11.5	85.3*
Cc1ccc(OCC(O)CNCc2ccc(F)cc2)cc1 (stereo not given)	-2.5	1.0	0.0	97.2	85.4*	17.3	-8.6	MPTP swell DR=9.15*;MPTP counter DR=>80
C/C(CC(=O)Nc1ccc(Cl)cc1C(F)(F)F)=N\NC(=O)c1ccccn1	0.3	2.9	0.0	95.6	1.2	-13.9	·
COc1ccc(OC)c(/C=N/N=C2\SCC(=O)N2Cc2ccco2)c1	19.8	-10.6	-0.3	110.7	1.6	12.4	·
COc1ccc([C@H]2C[C@H](O)[C@@H](n3cc(COC(=O)c4ccccc4)nn3)CN2CC2CCCCC2)cc1	19.2	-30.7	0.4	·	-1.8	·	·
CNC(=O)c1cc(Nc2nnc(C)c3ccccc23)ccc1OC	-4.0	6.1	-0.1	103.0	-1.0	20.0	·
CCCCOc1nc2ccccc2nc1C(C#N)S(=O)(=O)c1ccccc1 (stereo not given)	5.3	-18.6	-0.1	117.0	51.2*	-5.3	77.9*
NS(=O)(=O)c1cccc(NC(=O)c2cccc(-c3ccc(O)cc3)c2)c1	8.9	-8.9	-0.2	96.1	0.0	-11.1	·
CCN(c1ccccc1)S(=O)(=O)c1ccc(Cl)c(NC(=O)Nc2ccc(Cl)cc2C#N)c1	12.9	-11.9	0.4	90.8	3.1	-2.5	·
O=c1[nH][nH]c2c1[C@H](CCc1cccc(Cl)c1)O[C@H](C1CCCC1)C2	-124.9	·	0.1	·	3.1	·	·
CCCOC(=O)c1ccc(OCC(O)Cn2c(C)nc3ccccc32)cc1 (stereo not given)	-3.4	-39.9	1.8	·	52.6*	·	102.5*
O=C(Oc1ccc(-c2nnco2)cc1)c1cc(S(=O)(=O)N2CCOCC2)ccc1F	-0.2	2.2	-0.2	·	-0.3	·	·
C=CCCC(=O)N1C[C@H]2CON(C)[C@H]2C[C@H]1c1cccc(N2CCOCC2)c1	-5.1	7.9	-0.2	·	-2.4	·	·
Cc1ccc(-c2noc(CCC(=O)Nc3ccc4c(c3)OCO4)n2)cc1	-2.1	-24.7	-0.1	110.0	52.3*	-5.9	26.4*
CSCCC(NS(=O)(=O)c1ccc(Cl)cc1)C(=O)N1CCN(c2ccccc2)CC1 (stereo not given)	14.4	-1.2	0.2	·	-0.2	·	·
